Reference: ChEMBL document CHEMBL1961873, “Compounds: GSK PKIS; Assays: Nanosyn kinase panel” (2012)

Experiments:
[1] = target: RAF proto-oncogene serine/threonine-protein kinase (Homo sapiens) (UniProt P04049); conditions: at 1 µM;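 also: values are the mean percent inhibition of CRAF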
[2] = target: T1, Interleukin-1 receptor-associated kinase 4 (Homo sapiens) (UniProt Q9NWZ3); conditions: at 0.1 µM
T1 sequence (whole entry): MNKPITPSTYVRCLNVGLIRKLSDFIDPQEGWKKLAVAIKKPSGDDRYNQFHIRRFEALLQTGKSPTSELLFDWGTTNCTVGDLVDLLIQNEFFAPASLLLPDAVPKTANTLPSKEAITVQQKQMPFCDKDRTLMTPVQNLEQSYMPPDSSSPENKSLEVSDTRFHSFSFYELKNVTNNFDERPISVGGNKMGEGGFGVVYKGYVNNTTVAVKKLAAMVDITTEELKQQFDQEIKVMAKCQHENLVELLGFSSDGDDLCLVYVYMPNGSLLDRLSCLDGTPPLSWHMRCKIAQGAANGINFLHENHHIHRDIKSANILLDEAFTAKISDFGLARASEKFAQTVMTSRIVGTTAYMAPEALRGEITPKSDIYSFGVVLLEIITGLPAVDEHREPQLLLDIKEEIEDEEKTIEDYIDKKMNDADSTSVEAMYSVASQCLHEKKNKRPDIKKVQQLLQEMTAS

[3] = target: T1, Interleukin-1 receptor-associated kinase 4 (Homo sapiens); conditions: at 1 µM
[4] = target: Leucine-rich repeat serine/threonine-protein kinase 2 (Homo sapiens) (UniProt Q5S007); conditions: at 0.1 µM
Leucine-rich repeat serine/threonine-protein kinase 2 (Homo sapiens), sequence (Q5S007 whole entry): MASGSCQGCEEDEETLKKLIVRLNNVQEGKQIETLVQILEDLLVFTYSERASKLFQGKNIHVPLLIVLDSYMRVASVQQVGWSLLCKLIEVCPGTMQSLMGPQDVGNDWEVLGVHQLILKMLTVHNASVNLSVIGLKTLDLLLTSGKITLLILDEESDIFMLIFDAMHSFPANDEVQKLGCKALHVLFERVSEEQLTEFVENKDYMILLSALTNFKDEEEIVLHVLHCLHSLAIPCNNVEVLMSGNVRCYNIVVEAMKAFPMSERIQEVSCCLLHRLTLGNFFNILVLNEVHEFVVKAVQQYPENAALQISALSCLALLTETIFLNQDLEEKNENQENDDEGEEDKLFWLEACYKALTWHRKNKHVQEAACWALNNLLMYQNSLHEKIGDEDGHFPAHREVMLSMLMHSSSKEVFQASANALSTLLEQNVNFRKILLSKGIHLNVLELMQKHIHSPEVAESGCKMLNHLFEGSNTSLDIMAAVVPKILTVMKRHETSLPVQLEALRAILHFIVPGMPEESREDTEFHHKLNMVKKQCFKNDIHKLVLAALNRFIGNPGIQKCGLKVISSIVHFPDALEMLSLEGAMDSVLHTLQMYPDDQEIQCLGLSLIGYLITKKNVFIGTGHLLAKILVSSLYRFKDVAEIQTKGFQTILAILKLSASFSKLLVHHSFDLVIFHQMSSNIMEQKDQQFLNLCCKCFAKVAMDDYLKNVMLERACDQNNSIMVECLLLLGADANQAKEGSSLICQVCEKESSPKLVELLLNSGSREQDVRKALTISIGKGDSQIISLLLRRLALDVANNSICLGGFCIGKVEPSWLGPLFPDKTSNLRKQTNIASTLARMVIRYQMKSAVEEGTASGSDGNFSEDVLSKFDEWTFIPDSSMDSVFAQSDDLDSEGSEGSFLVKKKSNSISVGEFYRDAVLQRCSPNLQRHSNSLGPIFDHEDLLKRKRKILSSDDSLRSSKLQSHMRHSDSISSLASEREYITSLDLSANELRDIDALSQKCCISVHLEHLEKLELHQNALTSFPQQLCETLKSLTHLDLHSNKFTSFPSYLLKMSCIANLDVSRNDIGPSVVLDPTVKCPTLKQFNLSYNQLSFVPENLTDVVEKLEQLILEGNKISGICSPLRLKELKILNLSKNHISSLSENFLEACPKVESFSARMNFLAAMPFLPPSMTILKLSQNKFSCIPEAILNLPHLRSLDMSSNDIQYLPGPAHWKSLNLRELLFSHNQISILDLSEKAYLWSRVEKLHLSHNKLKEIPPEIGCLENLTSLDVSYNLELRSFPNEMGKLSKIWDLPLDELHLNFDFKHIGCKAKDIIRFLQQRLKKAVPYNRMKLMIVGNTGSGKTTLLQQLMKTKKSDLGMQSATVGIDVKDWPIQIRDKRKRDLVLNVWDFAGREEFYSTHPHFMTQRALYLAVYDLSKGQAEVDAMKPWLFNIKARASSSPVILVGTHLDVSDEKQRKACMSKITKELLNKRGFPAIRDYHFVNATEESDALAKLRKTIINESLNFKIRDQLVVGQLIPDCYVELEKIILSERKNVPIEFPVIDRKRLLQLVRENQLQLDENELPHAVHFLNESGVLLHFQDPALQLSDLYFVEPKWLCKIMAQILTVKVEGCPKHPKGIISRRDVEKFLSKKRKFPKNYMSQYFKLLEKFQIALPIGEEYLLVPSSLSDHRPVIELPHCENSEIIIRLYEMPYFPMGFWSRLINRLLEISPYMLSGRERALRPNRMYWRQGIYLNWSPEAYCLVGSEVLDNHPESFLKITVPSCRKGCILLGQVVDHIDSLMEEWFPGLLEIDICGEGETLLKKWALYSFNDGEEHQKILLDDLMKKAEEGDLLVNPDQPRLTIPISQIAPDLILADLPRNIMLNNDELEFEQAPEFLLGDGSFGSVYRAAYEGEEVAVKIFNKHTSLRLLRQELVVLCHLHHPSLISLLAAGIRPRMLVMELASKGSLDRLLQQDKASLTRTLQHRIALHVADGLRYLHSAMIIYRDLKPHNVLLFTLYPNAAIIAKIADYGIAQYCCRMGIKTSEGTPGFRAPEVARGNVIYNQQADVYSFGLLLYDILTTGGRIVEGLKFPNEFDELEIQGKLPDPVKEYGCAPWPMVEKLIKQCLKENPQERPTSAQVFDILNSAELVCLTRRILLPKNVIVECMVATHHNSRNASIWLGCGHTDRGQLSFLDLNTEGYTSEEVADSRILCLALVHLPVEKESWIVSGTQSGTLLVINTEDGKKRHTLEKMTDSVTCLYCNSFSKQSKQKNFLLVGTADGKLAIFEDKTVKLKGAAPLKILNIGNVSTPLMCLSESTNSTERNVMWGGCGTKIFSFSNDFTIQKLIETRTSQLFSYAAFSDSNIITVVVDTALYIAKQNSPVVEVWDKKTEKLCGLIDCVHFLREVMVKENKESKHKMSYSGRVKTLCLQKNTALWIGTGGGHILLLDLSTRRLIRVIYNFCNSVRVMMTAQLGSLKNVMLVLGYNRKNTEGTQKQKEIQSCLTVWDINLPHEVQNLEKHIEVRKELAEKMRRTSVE

[5] = target: Leucine-rich repeat serine/threonine-protein kinase 2 (Homo sapiens) (UniProt Q5S007); conditions: at 1 µM
[6] = tested on: Leucine-rich repeat serine/threonine-protein kinase 2 (Homo sapiens), Q5S007 [G2019S]; conditions: at 0.1 µM
Leucine-rich repeat serine/threonine-protein kinase 2 (Homo sapiens), Q5S007 [G2019S], sequence (Q5S007 whole entry G2019S): as the sequence (Q5S007 whole entry) above, with G2019S counted along it

[7] = tested on: Leucine-rich repeat serine/threonine-protein kinase 2 (Homo sapiens), Q5S007 [G2019S]; conditions: at 1 µM

RAF proto-oncogene serine/threonine-protein kinase (Homo sapiens), sequence (P04049 whole entry): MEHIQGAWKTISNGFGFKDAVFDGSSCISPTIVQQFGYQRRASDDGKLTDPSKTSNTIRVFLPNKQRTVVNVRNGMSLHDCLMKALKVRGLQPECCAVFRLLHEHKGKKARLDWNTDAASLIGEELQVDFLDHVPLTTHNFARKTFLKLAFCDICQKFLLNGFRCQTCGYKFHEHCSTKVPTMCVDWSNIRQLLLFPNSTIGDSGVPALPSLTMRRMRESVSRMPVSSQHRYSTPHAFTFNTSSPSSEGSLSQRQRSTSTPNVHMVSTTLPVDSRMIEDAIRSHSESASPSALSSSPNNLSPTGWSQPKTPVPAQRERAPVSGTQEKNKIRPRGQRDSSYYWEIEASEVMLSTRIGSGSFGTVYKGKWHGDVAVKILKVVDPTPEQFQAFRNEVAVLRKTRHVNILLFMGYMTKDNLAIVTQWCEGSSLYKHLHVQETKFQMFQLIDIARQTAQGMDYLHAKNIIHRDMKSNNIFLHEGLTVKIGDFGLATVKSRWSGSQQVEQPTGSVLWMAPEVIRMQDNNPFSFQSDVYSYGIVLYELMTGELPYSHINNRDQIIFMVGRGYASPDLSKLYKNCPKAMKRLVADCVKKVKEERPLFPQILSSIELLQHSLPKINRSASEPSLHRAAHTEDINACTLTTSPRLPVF

Structure (SMILES)	inhibition [1]	inhibition [2]	inhibition [3]	inhibition [4]	inhibition [5]	inhibition [6]	inhibition [7]
COc1cccc(-n2ncc3c(N/N=C/c4cccc(F)c4)ncnc32)c1	-6.84%	3.28%	1.56%	-3.46%	-0.49%	0.79%	2.23%
Cc1nnc(-c2ccc(C)c(-c3ccc(C(=O)Nc4cccc(C#N)c4)cc3)c2)o1	-9.42%	4.13%	0.84%	0.06%	0.83%	2.49%	7.62%
NCc1ccc(-c2nc(-c3ccc(Cl)c(O)c3)c(-c3ccncc3)[nH]2)cc1	76.6%	3%	0.37%	1.04%	1.56%	1.02%	4.61%
CN(C)c1cc2c(Nc3ccc4nc(Cc5ccccc5)[nH]c4c3)ncnc2cn1	-7.27%	2.36%	1.94%	5.94%	7.11%	5.3%	13.7%
Nc1nc(-c2ccc3c(c2)C(=Cc2cc(Br)c(O)c(Br)c2)C(=O)N3)cs1	26.7%	3.08%	-0.15%	0.74%	14.2%	10.3%	43.5%
COc1cc(C)c(NC(=O)CN(C)C)cc1Nc1nc(Nc2cccc(F)c2C(N)=O)c2cc[nH]c2n1	-0.14%	-2.25%	2%	91.2%	90.2%	83.5%	88.7%
CN1CCC(C(=O)Nc2n[nH]c3nnc(-c4ccccc4)cc23)CC1	8.96%	1.96%	2.54%	1.09%	3.72%	3.14%	6.96%
CCn1c(-c2nonc2N)nc2c(N3CCCC3)nccc21	-1.43%	1.9%	-0.28%	-2.19%	2.91%	0.77%	1.57%
COc1cc(C=NNc2ncnc3c2cnn3-c2ccccc2)ccc1O	-6.14%	-2.02%	3.98%	7.59%	22.3%	7.59%	40.8%
O=C1NC(=O)C(N2CCc3ccccc32)=C1c1ccc(Cl)cc1	0.17%	3.05%	1.81%	3.88%	8.75%	4.99%	10.7%
COc1cc2ncn(-c3cc(OCc4ccccc4Cl)c(C(N)=O)s3)c2cc1OC	0.88%	2.64%	0.8%	2.12%	14.5%	12%	54.5%
c1cnn2ncc(-c3ccnc(Nc4ccc5c(c4)OCCO5)n3)c2c1	–	-2.01%	7.85%	12.2%	19.8%	16.6%	61.4%
Fc1cccc(COc2ccc(Nc3ncnc4cc(-c5ccc[nH]5)sc34)cc2Cl)c1	1.43%	7.16%	1.69%	-4.42%	-3.46%	-1.54%	0.39%
Cc1cccc(-c2n[nH]cc2-c2ccc3ncccc3n2)n1	–	1.85%	0.21%	1.67%	10.1%	2.43%	10.6%
CCCN1CCC=C(c2ccc(Nc3nc(Nc4ccccc4C(N)=O)c4cc[nH]c4n3)c(C)c2)C1	3.95%	2.14%	5.18%	77.6%	87.8%	63.6%	63.6%
CS(=O)(=O)Nc1ccc(N/C=C2\C(=O)Nc3ccccc32)cc1	-2.68%	-0.49%	-0.15%	1.31%	18.1%	5.01%	31.3%
CC1=C(C(=O)Nc2ccc3[nH]ncc3c2)C(c2ccc(F)cc2)NC(=O)N1 (stereo unspecified)	-2.67%	2.07%	0.77%	2.24%	5.08%	3.81%	14.8%
NC(=O)c1ccc(-c2nc(-c3ccccn3)c(-c3ccc4c(c3)OCO4)[nH]2)cc1	15.6%	2.26%	1.06%	2.49%	5.02%	2.85%	3.41%
[O-][S+]1CCN(Cc2ccc(-c3ccc4ncnc(Nc5ccc(OCc6ccccc6)c(F)c5)c4c3)o2)CC1	-3.42%	3.06%	1.06%	2.89%	2.77%	2.32%	8.38%
